This is a sample that favours compounds with a hit; in the whole collection about 1.8% have one here.
ugtP null kill: kills S. aureus RN4220 lacking UgtP | S. aureus RN4220 ugtP deletion, OD600 growth, 16 h | growth inhibition, % (no concentration beside the values) | 330,000 compounds, 0.54% hits | AID 1259309; in the data active = growth inhibition above about 68%;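 note: plate controls were untreated wells for no effect and antibiotic for full effect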
PfHsp40 rescue: restores yeast growth despite PfHsp40 toxicity; AID 504582; growth rescue, % at 12.5 µM; 340,000 compounds, 0.68% hits; S. cerevisiae expressing PfHsp40, growth rescue, ATP luminescence; in the data active = growth rescue above about 28%, passing the limit was not always enough;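 note: yeast W303a lacking pdr1 and pdr3 grown in galactose medium; growth measured after three days at 30 °C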
Sa RN4220 lethal: S. aureus RN4220 growth inhibition; inhibition, % (no concentration beside the values); AID 1259311; 330,000 compounds, 0.33% hits; OD600, 16 h; in the data active = inhibition above about 85%;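 note: plate controls were untreated cells for no effect and reference antibiotic for full effect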
DUSP3 inh: blocks human VHR1 dual specificity phosphatase; AID 1654; P51452; inhibition, % at 13.3 µM; 290,000 compounds, 0.52% hits; recombinant VHR phosphatase, pNPP absorbance; in the data active = inhibition above about 50%
Target sequence (P51452 whole entry, looked up): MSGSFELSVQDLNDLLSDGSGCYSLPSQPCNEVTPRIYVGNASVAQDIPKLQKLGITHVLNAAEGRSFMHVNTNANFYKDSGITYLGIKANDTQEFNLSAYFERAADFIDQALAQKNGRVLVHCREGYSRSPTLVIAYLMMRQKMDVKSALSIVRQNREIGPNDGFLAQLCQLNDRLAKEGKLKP
PriA SSB inh: blocks PriA binding to SSB C-terminal tail. inhibition, % at 33 µM. AlphaScreen SSBct-PriA binding, biotinylated peptide. AID 1272365. 430,000 compounds, 0.6% hits; in the data active = inhibition mostly above about 37%, no sharp cut-off; inactive = mostly below about 20%;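 note: plate controls were negative control peptide for no effect and reference peptide for full effect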
Mtb hypoxia rep: Mtb hypoxia fluorescent reporter inhibition; M. tuberculosis hypoxia-regulated fluorescent reporter, fluorescence; fluorescence inhibition, % (concentration not given with the values); 300,000 compounds, 0.1% hits; AID 1159583; in the data active = fluorescence inhibition mostly above about 23%, no sharp cut-off; inactive = mostly below about 17%
Starred values were filed as active, the others as inactive; ? = inconclusive; . = no result shown; ! = repeats disagree.

SMILES | ugtP null kill | PfHsp40 rescue | Sa RN4220 lethal | DUSP3 inh | PriA SSB inh | Mtb hypoxia rep
Cc1cccc(C)c1OCc1nnc(SCC(=O)Nc2ccc(N3CCOCC3)cc2)o1 | -2.2 | 0.1 | 1.6 | 54.4* | -18.0 | -12.9
COc1cc(-c2cc[n+](C)cc2)ccc1O | 4.5 | 67.4* | 2.0 | . | -11.1 | 2.2
COc1ccc(-c2cc(-c3c(O)c(OC)c4occc4c3OC)[nH]n2)cc1 | -12.9 | 3.4 | 3.8 | 24.0 | 28.6 | 9.3
Clc1ccc(N=c2ssnc2Cl)nc1 | 95.1* | 1.3 | 25.6 | 61.3* | -2.2 | 7.2
Cc1nn(Cc2ccccc2)c(C)c1NC(=O)c1cc(-c2ccco2)on1 | -2.9 | -0.3 | 1.2 | 52.9* | -5.4 | 10.0
CC(=NNc1ccc([N+](=O)[O-])cn1)c1ccccc1 | 12.1 | -0.8 | 3.2 | . | -6.8 | 6.3
Cn1ccsc1=NC(=O)c1ccc([N+](=O)[O-])o1 | 49.1 | 247.5* | 22.3 | 17.9 | -13.3 | 17.6
CCOC1OC(C(N)=O)=CC(C(C)(C)C)C1CCCO (stereo unspecified) | 3.1 | . | 4.1 | . | . | 13.3
c1ccc(CNCCc2c[nH]c3ccccc23)cc1 | -3.1 | -1.0 | 3.1 | 6.5 | 0.0 | 10.8
CCC(C)(C)NC(=O)c1sccc1Oc1ccc(F)cc1[N+](=O)[O-] | -2.2 | 0.2 | 9.7 | 51.2* | 5.5 | 2.0
O=C(CC1CSc2nccc(=O)n21)Nc1nccs1 (stereo unspecified) | . | . | . | . | 1.0 | .
COc1ccc2[nH]c3c(c2c1)CCN1C(=O)N([C@@H](C)C(=O)NCCc2ccc(F)cc2)C(=O)[C@]31C | -1.3 | 57.6* | -2.4 | 12.7 | 22.0 | .
Cc1nc(-c2cccnc2)sc1C(=O)O | . | . | . | . | -13.0 | .
COc1cccc2cc(-c3nnc(NC(=O)c4ccc(S(=O)(=O)N(C)C)cc4)o3)oc12 | . | . | . | . | -25.0 | .
Cc1cc(Br)cc(C)c1NC(=O)CSc1cccc2cccnc12 | . | . | . | . | 58.6* | .
COc1ccc(-c2nc(C#N)c(N3CCCCC3)o2)cc1OC | . | . | . | . | 59.2* | .
CN(C(=O)CSc1nc(-c2ccccc2)cn1N)C(c1ccccc1)c1ccccc1 | -12.7 | -0.2 | 0.6 | 6.5 | 50.0* | -0.7
COCC(=O)Nc1ccc(Nc2ccc(-n3cccn3)nn2)cc1 | . | . | . | . | 83.0* | .
COc1ccc(Nc2ncc(C#N)c(N)n2)c(OC)c1 | 4.6 | 66.2* | 2.9 | -1.3 | -5.8 | -0.3
O=C(Nc1nnc(C2CCCO2)s1)c1cccs1 (stereo unspecified) | 0.4 | -0.3 | 3.3 | 2.6 | -13.3 | -3.9
COc1ccc(C=NOCC(=O)N(Cc2ccc(OC)cc2)c2ccccc2C(=O)O)cc1 | 0.9 | . | 5.0 | . | -9.1 | 2.2
CNC(=O)C1CCC(=O)N1Cc1ccc(C)cc1 (stereo unspecified) | -1.2 | 0.3 | 1.7 | 4.8 | -0.2 | 5.7
O=C(COC(=O)c1cccc(O)c1)Nc1nnc(-c2ccccc2)o1 | 0.9 | -2.1 | 8.9 | . | 43.2* | 7.3
O=C(NN=Cc1c(O)ccc2ccccc12)C1CC1 | 90.5* | -1.5 | 72.5 | . | -3.3 | 8.5
Cc1cc(NC(=O)c2c(F)cccc2F)n(-c2nc3c(cnn3-c3cccc(C)c3C)c(=O)[nH]2)n1 | . | . | . | . | 52.0* | .
SMILES | ugtP null kill | PfHsp40 rescue | Sa RN4220 lethal | DUSP3 inh | PriA SSB inh | Mtb hypoxia rep
Cc1ccc(S(=O)(=O)/N=C2/C=C(Sc3ncn[nH]3)C(=O)c3ccccc32)cc1 | . | 119.2* | . | -1.6 | . | .
CC1(C)OC(=O)CC1C(=O)Nc1nc(-c2ccccn2)cs1 (stereo unspecified) | . | . | . | . | 104.0* | .
COc1ccc(Nc2nc(S(=O)(=O)c3ccc(C)cc3)c(Cl)s2)cn1 | . | . | . | . | -5.0 | .
O=C(CN1C(=O)NC2(CCCC2)C1=O)Nc1nc(-c2ccc(F)cc2)cs1 | 8.6 | -0.9 | 0.6 | 47.8 | -0.9 | 2.1
CCCCc1ccc(NC(=O)c2nc(SC)ncc2Cl)cc1 | . | . | . | . | -13.0 | .
Cc1cc(NCCc2ccccc2)c2ccccc2n1 | . | . | . | . | 7.0 | .
O=C1CCCC(=O)N1CCS(=O)(=O)N1CCCC[C@H](c2ccc(F)cc2)C1 | . | . | . | . | 7.0 | .
CCc1nc(-c2ccc(-n3ccc(C(=O)N4CCN(C(=O)c5ccco5)CC4)n3)cc2)no1 | . | . | . | . | -1.0 | .
CC(C)(C)C(=O)NCc1nccc(N2CCOCC2)n1 | . | . | . | . | -9.0 | .
CCC(=O)N1CCN(c2ccc(NC(=O)c3ccc([N+](=O)[O-])o3)cc2Cl)CC1 | 91.1* | 9.0 | 99.1* | 30.9 | -0.9 | .
Cc1cc2cc(CNC(=O)c3cc4ccccc4oc3=O)ccc2[nH]1 | . | . | . | . | 14.0 | .
CCOc1ccc(C(=O)Nc2ccc(N3CCN(C)CC3)cc2)cc1 | 11.3 | 0.1 | 6.1 | 9.4 | -3.7 | 18.2
Cc1noc(CCCNC(=O)[C@H]2CCc3nc[nH]c3C2)n1 | . | . | . | . | -22.0 | .
CCCCCCCCCCCCCCCC[n+]1ccc(C=NO)cc1 | 100.6* | . | 100.6* | . | -4.0 | 12.4
Fc1ccc(NC(=S)N/N=C/c2ccc(F)c(F)c2)c(F)c1 | . | 0.2 | . | 51.6* | . | .
O=c1c2c(-c3ccc(Cl)cc3)csc2ncn1/N=C/c1cccc([N+](=O)[O-])c1O | . | 280.2* | . | -24.1 | . | .
C#CCOCCOCCOCCNc1nc(N2CCN(C(=O)CCCCCCCCCCNC(=O)[C@H](CO)n3cc(CCCSC)nn3)CC2)nc(N2CCN(C(=O)CCCCCCCCCCNC(=O)[C@H](CCCN=C(N)N)n3cc(C[C@@H](C)CC)nn3)CC2)n1 | . | 30.0* | . | . | 11.4 | .
COc1ccc(-c2c(-c3ccccc3OC)sc3ccccc23)cc1 | 87.4* | -1.6 | -10.5 | -14.4 | 1.3 | 2.2
CN(Cc1ccccc1)C(=O)c1cn(C)c2ccc(S(=O)(=O)N3CCCC3)cc2c1=O | -0.9 | -0.6 | -1.6 | 51.2* | -8.6 | -7.4
CCN1C(=Cc2ccc3ccccc3[n+]2CC)Sc2cc(C)ccc21 | 100.2* | . | 100.8* | . | . | .
O=C(Nc1nc(-c2ccccn2)cs1)C1CC(=O)N(c2ccc3c(c2)OCCO3)C1 (stereo unspecified) | -6.7 | 6.8 | 3.8 | 5.7 | 78.0* | -1.1
O=C(CCCOc1ccccc1)Nc1cccc(S(=O)(=O)N2CCOCC2)c1 | 0.7 | 1.2 | 2.3 | . | -1.9 | -9.9
COCCn1c(C)cc(C(=O)COc2ccc(C)nc2[N+](=O)[O-])c1C | 2.9 | 0.2 | 1.2 | -0.6 | 47.3* | 14.9
Cc1ccc(Nc2ccc(S(=O)(=O)N3CCOCC3)cc2[N+](=O)[O-])c(C)c1 | -5.0 | 2.3 | -1.7 | 4.1 | 50.7* | 9.5
O=[N+]([O-])c1cc(C(F)(F)F)ccc1NC1CCN(Cc2ccccc2)CC1 | 6.1 | 0.5 | -0.4 | 20.6 | 33.1 | 3.2
SMILES | ugtP null kill | PfHsp40 rescue | Sa RN4220 lethal | DUSP3 inh | PriA SSB inh | Mtb hypoxia rep
CCN1/C(=C\c2ccc3cc(C)ccc3[n+]2CC)Sc2cc(C)c(C)cc21 | 100.4* | -4.3 | 100.0* | 16.0 | . | .
O=C(NN=Cc1cccc([N+](=O)[O-])c1O)c1cccs1 | . | . | . | . | 3.8 | .
COc1ccc2sc(-c3ccc(N(C)C)cc3)c(C#CCCO)c2c1 | 0.2 | ? | -0.3 | . | 15.8 | 9.9
CC(=O)Oc1ccc(/C=N/NS(=O)(=O)c2ccc(C)cc2)c(OC(C)=O)c1 | . | 0.7 | . | 53.9* | . | .
COC(=O)Cc1c(C)c2ccc(OCC(=O)N(C)C)cc2oc1=O | -2.6 | 0.4 | -3.4 | 50.9* | -2.3 | -6.5
O=C(CSc1cccc2cccnc12)Nc1ccccc1 | . | . | . | . | 44.1 | .
Cn1c(C(=O)NCCN2CCOCC2)cc2c(=O)n3ccccc3nc21 | 2.8 | 0.1 | -0.3 | -19.8 | -1.1 | -0.6
Brc1ccccc1/C=N/Nc1ccc2ccccc2n1 | . | 4.8 | . | 37.3 | . | .
CCOC(=O)C(C)Sc1ccc2nnc(-c3ccccn3)n2n1 (stereo unspecified) | . | . | . | . | 75.7* | .
